The values that follow come from PubChem BioAssay (EPA / NIEHS).

Calls of active or inactive are those of the source. How the source made its calls: active means hit-call score of the fitted dose curve at least 0.9, where 1 is the maximum; inconclusive means response in the unintended direction; inactive means score below 0.9.

This assay deals with rat CYP2C6, gene 293989. Kind of assay: NVS_ADME_rCYP2C6: NovaScreen (NVS) CYP450-related Enzyme Activity (ADME) Assay for rat CYP2C6 (AID 2283120). The procedure: NVS_ADME_rCYP2C6 is a biochemical, single-readout assay that uses extracted gene-proteins in a cell-free assay. Measurements were taken 1 hour after chemical dosing in a 96-well plate.NVS_ADME_rCYP2C6 is one of one assay component(s) measured or calculated from the NVS_ADME_rCYP2C6 assay. It is designed to make measurements of enzyme activity, a form of enzyme reporter, as detected with fluorescence intensity signals by Fluorescence technology.Data from the assay component NVS_ADME_rCYP2C6 was analyzed into 1 assay endpoint. This assay endpoint, NVS_ADME_rCYP2C6, was analyzed in the positive analysis fitting direction relative to Acetonitrile as the negative control and baseline of activity. Using a type of enzyme reporter, loss-of-signal activity can be used to understand changes in the enzymatic activity as they relate to the gene Cyp2c6v1. Furthermore, this assay endpoint can be referred to as a primary readout, because this assay has produced multiple assay endpoints where this one serves a enzymatic activity function. To generalize the intended target to other relatable targets, this assay endpoint is annotated to the cyp intended target family, where the subfamily is xenobiotic metabolism.
Binding assays used specific radioligands (tritiated, iodinated) with non-radioactive competitive displacement ligands in agonist or antagonist protocols (as indicated) and various reference compounds and inhibitors to titrate specific binding to receptors and transporters. Most enzyme assays (CYPs, kinases, phosphatases, proteases, HDACs) used recombinant protein and specific substrates (fluorescence mostly, some colorimetric and radioactive) and inhibitors, followed by a biochemical separation of substrate and product. All assays for the biochemical HTS were initially run in duplicate at a single concentration (10 uM for CYP450 assays and 25 uM for all others). Assay-chemical combinations meeting a pre-defined threshold (e.g., 30% inhibition and other criteria defined below) were then run in singleton concentration-response format with maximum concentration of 20 uM for CYPs and 50 uM for all others. Each assay was run with positive and negative controls, and concurrent controls on every plate. The follow-up (secondary) screen tested active chemical-pairs in concentration series, as well as a few additional assays not tested in the primary screen, some selected negative inactives, and several cases re-run in the concentration series for confirmatory purposes.
`CCCCOCN(C(=O)CCl)c1c(CC)cccc1CC`: the AC50 is 3340 nM (active).

As for `CCN(CC)c1nc(C)cc(OP(=S)(OC)OC)n1`, the AC50 is 723 nM (active).

Turning to `CCNP(=S)(OC)O/C(C)=C/C(=O)OC(C)C` (configuration not stated), the AC50 was 151 nM (active).

For `CCN(CC)C(=O)C(C)Oc1cccc2ccccc12` (configuration not stated), the AC50 was 4210 nM (active).

Consider `COC(=O)c1c(C(F)F)nc(C(F)(F)F)c(C2=NCCS2)c1CC(C)C`, for which the AC50 is 3590 nM (active).

As for `CCCCC(O)(Cn1cncn1)c1ccc(Cl)cc1Cl` (configuration not stated), the AC50 was 3590 nM (active).

For `CO/N=C(/C1=NOCCO1)c1ccccc1Oc1ncnc(Oc2ccccc2Cl)c1F`, the AC50 is 1740 nM (active).

As for `CC(C)NC(=O)N1CC(=O)N(c2cc(Cl)cc(Cl)c2)C1=O`, the AC50 was 2380 nM (active).

Take `CSC(=O)c1c(C(F)F)nc(C(F)(F)F)c(C(=O)SC)c1CC(C)C`: the AC50 was 2990 nM (active).

Turning to `COP(=S)(OC)Oc1ccc([N+](=O)[O-])c(C)c1`, the AC50 is 177 nM (active).

With `COP(=S)(OC)SCn1nnc2ccccc2c1=O`, the AC50 is 634 nM (active).

As for `CCOP(=S)(OCC)Oc1nc(Cl)n(C(C)C)n1`, the AC50 is 837 nM (active).

What is called AC50 is the concentration at which the activity in the assay is half-maximal.
